# Assay results from PubChem BioAssay AID376 (PDSP, 2006).
# In all, about 2,000 compounds went through this assay and about 250 (12%) were called active. The sample as a whole holds a higher share of actives than the screen did. Unmarked numbers belong to inactive results. No stated cut-off is given here; in the data, active means hERG blockade below about -20% or above about 20%; inactive means in between.
# Target: Voltage-gated inwardly rectifying potassium channel KCNH2 (Homo sapiens) (UniProt Q12809)
# Test: KCNH2 potassium channel function modulators, cell-based (AID 376);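 further: 0% = buffer alone and 100% = reference blocker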
# Conditions: hERG-expressing cells, channel activity single-concentration screen; concentration not given here
# Voltage-gated inwardly rectifying potassium channel KCNH2 (Homo sapiens), sequence (Q12809 whole entry, looked up): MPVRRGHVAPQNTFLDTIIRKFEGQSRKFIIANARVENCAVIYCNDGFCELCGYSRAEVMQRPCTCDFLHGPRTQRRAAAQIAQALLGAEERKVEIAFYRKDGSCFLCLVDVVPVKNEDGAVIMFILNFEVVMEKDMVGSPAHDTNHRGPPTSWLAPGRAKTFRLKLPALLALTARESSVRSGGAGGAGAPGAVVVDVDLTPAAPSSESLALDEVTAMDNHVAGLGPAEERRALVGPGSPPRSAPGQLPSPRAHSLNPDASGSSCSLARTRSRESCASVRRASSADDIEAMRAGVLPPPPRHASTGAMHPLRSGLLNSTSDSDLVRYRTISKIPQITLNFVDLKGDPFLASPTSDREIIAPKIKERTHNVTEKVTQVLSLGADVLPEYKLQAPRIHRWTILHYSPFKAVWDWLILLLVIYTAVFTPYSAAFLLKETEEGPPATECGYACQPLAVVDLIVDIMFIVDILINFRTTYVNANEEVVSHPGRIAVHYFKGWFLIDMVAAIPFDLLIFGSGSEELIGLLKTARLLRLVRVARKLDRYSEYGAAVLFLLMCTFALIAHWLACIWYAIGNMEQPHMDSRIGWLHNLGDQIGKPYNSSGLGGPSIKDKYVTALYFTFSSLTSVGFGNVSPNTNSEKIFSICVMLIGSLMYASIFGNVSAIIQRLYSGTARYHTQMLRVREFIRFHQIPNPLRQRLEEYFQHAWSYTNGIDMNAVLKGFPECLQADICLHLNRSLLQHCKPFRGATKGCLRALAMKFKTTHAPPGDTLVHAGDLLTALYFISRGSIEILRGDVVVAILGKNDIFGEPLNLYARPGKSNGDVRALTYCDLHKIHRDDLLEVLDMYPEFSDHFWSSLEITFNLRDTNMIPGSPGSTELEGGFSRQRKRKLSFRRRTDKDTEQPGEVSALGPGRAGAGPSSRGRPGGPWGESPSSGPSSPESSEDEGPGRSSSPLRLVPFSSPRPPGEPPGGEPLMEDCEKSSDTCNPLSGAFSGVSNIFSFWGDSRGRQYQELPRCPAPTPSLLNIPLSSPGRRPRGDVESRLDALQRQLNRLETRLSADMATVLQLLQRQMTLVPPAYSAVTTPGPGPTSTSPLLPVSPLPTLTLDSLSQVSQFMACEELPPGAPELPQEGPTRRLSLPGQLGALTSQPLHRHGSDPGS
row,Compound,hERG blockade
1,Oc1cc(O)c2c(c1)OC(c1ccc(O)c(O)c1)C(OC1(c3cc(O)c(O)c(O)c3)Oc3cc(O)cc(O)c3C(O)C1O)C2 (stereo not given),-3.37%
2,CC(=O)C=NCC(=O)O,-0.567%
3,CC(CCCC1SCC2NC(=O)NC21)C(=O)O (stereo not given),6.78%
4,O=C(O)CN(CCN(CC(=O)O)CC(=O)O)CC(=O)O.[Mn+2],-6.49%
5,NC(=O)N=C(N)NC(=O)c1ccccc1,-1.06%
6,N=C(N)SCc1cccc2c(=O)cc(-c3ccccc3)oc12,44.3% (active)
7,O=C(O)c1c(Br)c(Br)c(Br)c(Br)c1C1c2ccc(O)cc2Oc2cc(O)ccc21,2.46%
8,O=C1Nc2ccccc2C1=Nc1ccc(S(=O)(=O)Nc2nccs2)cc1,-2.12%
9,Cc1ccnc(NS(=O)(=O)c2ccc(N=[N+]=[N-])cc2)n1,8.12%
10,CC(C)c1cc(CN(C)C)c(O)c(C(C)(C)C)c1,13.4%
11,O=CNC(Cc1cnc[nH]1)C(=O)O (stereo not given),-6.41%
12,CC1=NN(c2ccc(S(=O)(=O)O)cc2)C(=O)C1=Cc1ccc(Cl)cc1,41% (active)
13,c1ccc([P+](CC[P+](c2ccccc2)(c2ccccc2)c2ccccc2)(c2ccccc2)c2ccccc2)cc1,11.7%
14,COc1cccc2c1C(CO)N1C(C#N)C3CC(C(=O)O)C(C1C2)N3C (stereo not given),-24.5% (active)
15,CN(CC(=O)O)Cc1oc(CO)cc(=O)c1O,-29.8% (active)
16,Nc1ncnc2c1ncn2C1OC(C(=O)OCCO)C(O)C1O (stereo not given),1.37%
17,Oc1ccc(Cl)cc1Sc1cc(Cl)ccc1O,36.8% (active)
18,CN1CCCCC1CCN1CCCCC1 (stereo not given),1.07%
19,N=C(N)SCc1ccc(Cl)cc1Cl (tested in a mixture with another compound),30.7% (active)
20,Ic1ccc2c(c1)N(c1ccccc1)c1cc(Nc3ccc4nc5ccc(I)cc5[n+](-c5ccccc5)c4c3)ccc1N2,30.3% (active)
21,O=C(O)C(Cc1ccccc1)N1C(=O)c2ccccc2C1=O (stereo not given),13.1%
22,CCOC(=O)c1c2c(n3ccccc13)C(=O)c1ccccc1C2=O,8.67%
23,CC1=NCC[N+]1(CCc1ccccc1)Cc1ccccc1 (stereo not given),13.6%
24,O=[N+]([O-])c1cc(Cc2cc([N+](=O)[O-])c3cccnc3c2O)c(O)c2ncccc12,-5.37%
25,Clc1ccc2c(c1)N(CCCN1CCCC13CCCCC3)c1ccccc1S2,4.63%

row,Compound,hERG blockade
1,Cc1c2cc[n+](CCN3CCCCC3)cc2c(C)c2c1[nH]c1ccc(O)cc12,26.1% (active)
2,CN1CCN(CCCN2c3ccccc3Sc3ccc(C(F)(F)F)cc32)CC1,29.9% (active)
3,Cc1ccc(C)c(C(=N)c2ccccc2Cc2ccccc2)c1,-12.5%
4,O=C1c2ccccc2C(=O)c2c(Nc3ccc4c5c(cccc35)C(=O)c3ccccc3-4)cccc21,-13.6%
5,Cc1ccc(C(C#N)=Cc2cccc([N+](=O)[O-])c2)cc1,11.7%
6,CC(NC(=O)c1ccccc1)(C(=O)O)C(=O)O,-6.84%
7,CC(=O)NC(Cc1c[nH]c2ccccc12)C(=O)O (stereo not given),2.72%
8,c1ccc(CCCNc2nnnc3ccccc23)cc1,3.75%
9,CC(=NO)c1ccc2cc(Br)c3ccccc3c2c1,61.6% (active)
10,Cc1cc(=O)oc2cc(O)c(CN(C)CC(=O)O)cc12,0.517%
11,CN(C)CN1CSC(=S)N(CN(C)C)C1,-7.7%
12,CC(C)(CCC(C)(C)c1ccccc1)c1ccccc1,1.92%
13,CCN(CC)CC[n+]1ccc2c(C)c3[nH]c4ccc(O)cc4c3c(C)c2c1,45.4% (active)
14,O=C(CCN1CCCCC1)c1csc2ccccc12,6.4%
15,c1ccc2c[n+](CCCC[n+]3ccc4ccccc4c3)ccc2c1,22% (active)
16,O=S(=O)(c1ccc(Br)cc1)N1CCN(S(=O)(=O)c2ccc(Br)cc2)CC1,11.5%
17,CC1CCC(O)(C(C)(C(=O)O)c2ccccc2)CC1 (stereo not given),5.36%
18,O=C(O)CC(Nc1ccccc1)C(=O)O (stereo not given),12.6%
19,Nc1nc(C(=O)O)c(N=Nc2ccccc2)c(=O)[nH]1,33.3% (active)
20,NNC(=O)CCSc1ccccc1,3.37%
21,O=C(Nc1ccc(-c2cn3ccccc3n2)cc1)c1cc(Br)ccc1O,6.36%
22,CC(C)C1=CC23CCC4C(C)(C(=O)O)CCCC4(C)C2CC1C(C(=O)O)C3C(=O)O (stereo not given),6.18%
23,O=C(O)c1c(Cl)c(Cl)c(Cl)c(Cl)c1C(=O)Nc1ccc2cn[nH]c2c1,9.23%
24,COc1cc(C2SCCCCCCCCCCSC(c3ccc(O)c(OC)c3)SCCCCCCCCCCS2)ccc1O (stereo not given),2.15%
25,O=S(=O)(c1cnccc1N1CCN(CCO)CC1)N1CCCC1,-8.49%

row,Compound,hERG blockade
1,O=C(O)c1nn(-c2ccc(Cl)cc2)c2c1C(=O)c1ccccc1C2=O,26% (active)
2,O=C(O)Cc1cccc2c(=O)cc(-c3ccccc3)oc12,-7.46%
3,Clc1ccccc1C(Nc1ncccn1)Nc1ncccn1,3.73%
4,Cc1noc(NC(=O)Nc2ccccc2F)c1C#N,2.22%
5,COC1C=COC2(C)Oc3c(C)c(O)c4c(O)c(c(CN(C)C)c(O)c4c3C2=O)NC(=O)C(C)=CC=CC(C)C(O)C(C)C(O)C(C)C(OC(C)=O)C1C (stereo not given),16.3%
6,NC1C2C(CC(=O)O)OCC=C3CN4CCC1(C(=O)C(=O)O)C4CC32 (stereo not given),13%
7,Cc1c2cnccc2c(C)c2c1c1ccccc1n2CCOC(=O)c1ccccc1,17.4%
8,O=C(O)COc1c(Cl)cc(Cl)c2cccnc12,-8.13%
9,Nc1c(S(=O)(=O)O)cc(S(=O)(=O)O)c2ccc(N=Nc3ccccc3)c(O)c12,11.9%
10,C[N+]1(C)CCOC(O)(c2ccccc2)C1 (stereo not given),17.7%
11,O=[N+]([O-])c1ccc2ncccc2c1CCc1c([N+](=O)[O-])ccc2ncccc12,2.28%
12,OCC(O)C(O)C(O)C(O)c1nc2ccc(Cl)cc2[nH]1 (stereo not given),3.95%
13,Clc1ccccc1C(Nc1cnccn1)Nc1cnccn1,21.5% (active)
14,Oc1ccc(Cn2c(-c3ccc(O)cc3)nc3ccccc32)cc1,9.19%
15,[O-][n+]1c(CN2CCCCC2)nc2cccc3c2c1-c1ccccc1-3,41.6% (active)
16,N=C(N)C(N=Nc1ccccc1)C(=N)N (stereo not given),14.2%
17,Nc1ncnc2nn(C3OC(CO)C(O)C3O)nc12 (stereo not given),13.3%
18,Cc1ccc(S(=O)(=O)Nc2ccccc2C=O)cc1,5.12%
19,Cn1c(=S)c2[nH]c(SCCN3C(=O)c4ccccc4C3=O)nc2n(C)c1=O,13.4%
20,O=S1(=O)NC2CCC3NS(=O)(=O)NC4CCC(N1)N4S(=O)(=O)N23 (stereo not given),0.569%
21,Cc1cc(Cc2c(C)c(C)c(Cc3cc(C)cc(C(C)(C)C)c3O)c(C)c2C)c(O)c(C(C)(C)C)c1,1.65%
22,O=S(=O)(O)c1ccc(N=Nc2ccccc2)cc1,-15.7%
23,O=C(O)c1ccc(C(=O)O)c2c(C(=O)O)ccc(C(=O)O)c12,-5.21%
24,O=C(O)C(Cc1ccccc1-c1ccccc1)C(=O)O,19.4%
25,Nc1nc(SCc2ccccc2Cl)cc(C(=O)O)n1,-7.45%

row,Compound,hERG blockade
1,CC(C)(C)c1ccc(CN2CCN(C(c3ccccc3)c3ccc(Cl)cc3)CC2)cc1 (stereo not given),23.1% (active)
2,COc1ccc(CC[N+]2(C)COc3cc4oc(=O)cc(C)c4cc3C2)cc1OC (stereo not given),11%
3,CN(C)CCCN1c2ccc3ccccc3c2Sc2cccc(Cl)c21,30.4% (active)
4,Cc1onc(-c2c(F)cccc2Cl)c1C(=O)NC1C(=O)N2C1SC(C)(C)C2C(=O)O (stereo not given),8.23%
5,O=C(C[n+]1ccc2ccccc2c1)c1ccc2ccc3ccccc3c2c1,37.2% (active)
6,Cc1ccc(N=Nc2c(O)c3ccccc3[nH]c2=O)c(S(=O)(=O)N(C)C)c1,7.5%
7,COc1ccc2cc(C(=O)CCC(=O)O)ccc2c1,-0.161%
8,CC(=N[O-])C(C)=N[O-].CC(=N[O-])C(C)=N[O-].[CH2-]CCN1CCOCC1.[Co].c1ccncc1,17.9%
9,CN(C)c1ccc(C(=C2C=CC(=[N+](C)C)C=C2)c2c(O)c(S(=O)(=O)[O-])cc3cc(S(=O)(=O)O)ccc23)cc1,8.17%
10,c1ccc2c(c1)-c1ccccc1C2N1CC2CCC(CC2)C1,-7.32%
11,CCCCNc1nc(SC)nc2nc[nH]c12,6.48%
12,Clc1ccc(CN2CCCN(Cc3ccc(Cl)cc3)C2c2cc3ccccc3c3ccccc23)cc1,-5.92%
13,NNC(=O)CCc1ccc2ccc3ccccc3c2c1,-44.7% (active)
14,O=C1C(=O)c2ccccc2C(O)=C1C(C1=C(O)c2ccccc2C(=O)C1=O)c1ccc(Cl)cc1,17.5%
15,c1ccc(CSc2nnc3c4ccccc4c4ccccc4c3n2)cc1,-3.1%
16,C[N+]1(C(CO)Cc2c[nH]c3ccccc23)Cc2ccccc2C1 (stereo not given),1.67%
17,O=C(O)C(=Cc1ccnc2ccccc12)C(=O)O,3.04%
18,Nc1ccc(N(S(=O)(=O)c2ccccc2)S(=O)(=O)c2ccccc2)c(Cl)c1,0.845%
19,CC(CC(=O)O)C(C(=O)O)C(=O)O (stereo not given),2.78%
20,CC1CCCC(CC(=O)O)(CC(=O)O)C1 (stereo not given),-3.65%
21,Cc1cc(=O)[nH]c2cc3oc4ccccc4c3cc12,4.54%
22,CC(CCC(C)=NO)=NO,-14.3%
23,CC1CCN(CC(=O)N2c3ccccc3Sc3cc4ccccc4cc32)CC1,14%
24,O=C(O)CC12CC3CC(CC(O)(C3)C1)C2,-8.63%
25,Cc1cc(N2CCOCC2)nc2ccc(Cc3ccc4nc(N5CCOCC5)cc(C)c4c3)cc12,42.1% (active)
